The supplement of paper PMC13380429

Assays:
[1] = system: Vero E6 infected with SARS-CoV-2; test: morphology score (similarity to uninfected cells); higher = more like uninfected cells; conditions: 24 h
[2] = system: Vero E6 infected with SARS-CoV-2; test: SARS-CoV-2 infection rate relative to infected DMSO; higher = more infection, active = 60 or less; conditions: 24 h

Structure (SMILES): CS(=O)(=O)c1ccc([C@@H](CC2CCCC2)C(=O)Nc2nccs2)cc1 (10 µM)
- morphology score [1]: 0.0357
- SARS-CoV-2 infection rate [2]: 104% (inactive)

Structure (SMILES): Cc1cc(C)cc(C(=O)O[C@H]2C[C@H]3CC[C@@H](C2)N3C)c1 [tropanyl-3,5-dimethylbenzoate] (10 µM)
- morphology score [1]: 0.23
- SARS-CoV-2 infection rate [2]: 90% (inactive)

Structure (SMILES): COc1cccc(-c2ccc([C@@H](Oc3cc(-c4ccc(C[C@H](N)C(=O)O)cc4)nc(N)n3)C(F)(F)F)cc2)c1 (10 µM)
- morphology score [1]: 0.0975
- SARS-CoV-2 infection rate [2]: 102% (inactive)

Structure (SMILES): NC1=N[C@@]2(c3cc(NC(=O)c4ccc(F)cn4)ccc3F)COC[C@H]2CS1 (10 µM)
- morphology score [1]: 0.00208
- SARS-CoV-2 infection rate [2]: 116% (inactive)

Structure (SMILES): Cc1nc(C)c(-c2ccc(C3CCC(CC(=O)O)CC3)cc2)nc1C(N)=O (stereo not given) (10 µM)
- morphology score [1]: 0.134
- SARS-CoV-2 infection rate [2]: 89.5% (inactive)

Structure (SMILES): Cc1cc2ncc(C(=O)NCC(C)(C)NCC(=O)N3CCC[C@H]3C#N)cn2n1 [anagliptin] (10 µM)
- morphology score [1]: -0.112
- SARS-CoV-2 infection rate [2]: 110% (inactive)

Structure (SMILES): Cc1c(N(C)C)c(=O)n(-c2ccccc2)n1C [amidopyrine] (10 µM)
- morphology score [1]: -0.0419
- SARS-CoV-2 infection rate [2]: 110% (inactive)

Structure (SMILES): NC(=O)c1ncn([C@@H]2O[C@H](CO)[C@@H](O)[C@H]2O)c1O [mizoribine] (10 µM)
- morphology score [1]: 0.0626
- SARS-CoV-2 infection rate [2]: 112% (inactive)

Structure (SMILES): CCCn1c(=O)c(C)cn2nc(N)nc12 (10 µM)
- morphology score [1]: 0.276
- SARS-CoV-2 infection rate [2]: 96.5% (inactive)

Structure (SMILES): CCOC(=O)[C@@H](N)CCC(=O)N[C@@H](CSCc1ccccc1)C(=O)N[C@@H](C(=O)OCC)c1ccccc1 [ezatiostat] (10 µM)
- morphology score [1]: 0.202
- SARS-CoV-2 infection rate [2]: 78.5% (inactive)
